HIV RNase H inh-1 – blocks HIV-1 RNase H cleavage of RNA/DNA duplex. actives 1.9% (n = 65,000). P04585. inhibition, % at 10 µM. RT-RNase H RNA/DNA duplex cleavage, fluorescence; in the data active = inhibition above about 50%
RmlC RmlD mix – RmlC/RmlD inhibition, mixture screen; RmlC/RmlD coupled enzyme inhibition, 384-well mixture HTS; inhibition, % at 5.5 µM; actives 0.39% (n = 110,000); in the data active = inhibition above about 30%, passing the limit was not always enough; inconclusive = no clear call, values can overlap the other calls
HIV RNase H inh-2 – confirmation of HIV-1 reverse transcriptase RNase H inhibitors; Recombinant RT RNase H, fluorescent RNA/DNA duplex cleavage; actives 39% (n = 1,000); shares compounds with HIV RNase H inh-1; inhibition, % at 10 µM; in the data active = inhibition above about 48%; inconclusive = no clear call, values can overlap the other calls
The depositor's hits bear a star; ? = inconclusive; . = no result given. Shown is part of a subset that was picked to be rich in hits.

SMILES | HIV RNase H inh-1 | RmlC RmlD mix | HIV RNase H inh-2
CCCOc1ccc([C@@H]2C3CN(C(=O)OCC)CC=C3C(C#N)=C(N)C2(C#N)C#N)cc1OC (some centres not stated) | 70.4* | 9.7 | 19.3
O=C(NCCc1ccccc1)c1ccc2c(c1)S(=O)(=O)c1ccccc1C2=O | . | 3.6 | .
O=c1[nH]c(-c2ccc(Cl)cc2)nc2c1cnn2-c1ccccc1 | 8.6 | -7.7 | .
Cc1cc(C(=O)Nc2sc3c(c2C#N)CCC3)no1 | 22.4 | 10.9 | .
Cc1cc(C)n2c3c(c(C#N)c2n1)CC(C)(C)OC3 | -3.1 | 11.2 | .
Cc1ccc(C(=O)NCCCN2CCOCC2)o1 | . | 7.5 | .
Cc1cc(OCC(=O)NCCCN2CCOCC2)cc(C)c1Cl | 2.8 | 4.0 | .
CCOC(=O)Cc1csc(SCC(=O)Nc2cc(Cl)ccc2Oc2ccccc2)n1 | . | -14.4 | .
OCCCn1c(CCNc2nc(-c3ccc(F)cc3)cs2)nc2cc(C(F)(F)F)ccc21 | . | 7.3 | .
C=CCn1c(=N)c(C#N)cc2c(=O)n3ccccc3nc21 | . | 16.1 | .
Cc1ccc(C)c(-n2c(SCC(=O)NCC3CCCO3)nnc2-c2ccoc2C)c1 (configuration not stated) | -2.5 | -2.0 | .
COc1ccccc1N1CCN(C(c2cc3cc(C)ccc3[nH]c2=O)c2nnnn2C2CCCC2)CC1 (configuration not stated) | 53.8* | 2.3 | 26.0
Cc1cccc(N2CCN(C(=O)Cn3sc4nc(C)cc(C)c4c3=O)CC2C)c1 (configuration not stated) | 93.4* | -2.8 | 56.0*
CCCCN(CCCC)S(=O)(=O)c1ccc(NC(=O)Cc2cccs2)cc1 | . | -7.3 | .
COC(=O)c1sc(=S)n(-c2cc(F)ccc2F)c1N | 72.2* | -1.3 | .
Cc1ccc2nc3c(cc(C#N)c(=O)n3CCN3CCOCC3)c(=O)n2c1 | -1.1 | . | .
O=C(CSc1nnc(-c2cccs2)n1-c1ccccc1)NCc1ccc2c(c1)OCO2 | -53.1 | 0.7 | .
CCn1c(-c2c[nH]c3ccccc23)n[nH]c1=S | -20.8 | 2.4 | .
COc1ccc(S(=O)(=O)Nc2ccc(O)c3ccccc23)cc1 | 92.3* | 10.1 | 56.8*
CC(=O)N1CCc2cc(S(=O)(=O)NC(Cc3ccccc3)C(=O)Nc3cc(C)ccn3)ccc21 (configuration not stated) | . | 3.0 | .
CCOC(=O)N1CC=C2C(C#N)=C(N)C(C#N)(C#N)[C@H](c3cccs3)C2C1 (some centres not stated) | . | 8.2 | .
c1cc(C(c2nnnn2C2CCCC2)N2CCOCC2)ccn1 (configuration not stated) | -5.5 | -11.9 | .
CC(C)CC(NC(=O)C1CCCCC1)C(=O)N1CCN(c2ccccn2)CC1 (configuration not stated) | . | 10.0 | .
COc1ccc(-c2nn3c(COc4ccccc4)nnc3s2)cc1OC | 68.0* | -4.7 | 10.6
Oc1cccc(O)c1O | . | -9.5 | .
SMILES | HIV RNase H inh-1 | RmlC RmlD mix | HIV RNase H inh-2
Fc1cccc(F)c1CSc1nc2ccccc2[nH]1 | . | -16.4 | .
CCCCSc1nc2c(cc1C#N)CCC2 | -32.7 | -10.4 | .
COc1ccc(C(c2sc3nc(C)nn3c2O)N2CCc3ccccc3C2)cc1 (configuration not stated) | 78.6* | -8.5 | 4.5
COC(=O)c1sccc1NC(=O)c1ccc(Br)o1 | -32.2 | -2.4 | .
Cc1cccc(NC(=S)NNC(=O)CCn2cc(C)cn2)c1 | . | -10.2 | .
CCCSc1nc(C)c(-c2csc(C(C#N)=C3CCCC3)n2)cc1C#N | 58.0* | 20.8 | 3.6
COc1cccc(-c2nnc(NC(=O)c3cccc(F)c3)o2)c1 | -0.6 | -5.9 | .
CCC(C)N1CCN(C(=O)c2cccs2)CC1 (configuration not stated) | . | 16.7 | .
Cc1cc2nc(-c3ccc(SCC(=O)N4CCOCC4)nc3)[nH]c2cc1C | 6.7 | 10.6 | .
CCO[C@H]1OC(C(=O)N2CCN(C)CC2)=C[C@@H](C2CC2)[C@@H]1CCCO | . | 7.0 | .
CSc1nnc2c3cc(C)ccc3n(Cc3ccccc3)c2n1 | 50.2* | -12.7 | -3.0
CCOC(=O)C(CC)Sc1nnc2c3cc(C)ccc3n(C)c2n1 (configuration not stated) | . | -4.2 | .
CCC(C)(C)n1nnnc1C(c1ccccn1)N1CCN(c2cccc(OC)c2)CC1 (configuration not stated) | . | -13.9 | .
CCOc1cc2[nH]c(=O)n(CC3CCC(C(=O)NCCC(C)C)CC3)c(=O)c2cc1OCC (configuration not stated) | 68.3* | . | ?
Cc1cc(NC(=O)CSc2nnc(-c3c[nH]c4ccccc34)n2C)no1 | . | 7.6 | .
O=C(NC1CCCC1)c1sc(=S)n2c1[nH]c(=O)c1ccccc12 | 29.6 | 4.7 | .
COCCn1c(=N)c(C(=O)NCCc2ccc(OC)cc2)cc2c(=O)n3cccc(C)c3nc21 | -24.4 | 9.0 | .
O=C(CSc1nc2cc(S(=O)(=O)N3CCOCC3)ccc2o1)NC1CCCc2ccccc21 (configuration not stated) | 85.5* | 0.5 | ?
Cc1onc(-c2ccccc2Cl)c1C(=O)NCc1ccc(S(N)(=O)=O)cc1 | -4.5 | -33.2 | .
Cc1ccc(-c2nc3ccccc3o2)cc1NC(=O)c1ccc2c(c1)OCO2 | 61.8* | -0.5 | 14.0
Cc1cc2n(n1)C(c1ccsc1)Nc1ccccc1-2 (configuration not stated) | -8.4 | 43.0 | .
CC12CCC(C(=O)N(CC(O)CN3CCCCC3)C1=O)C2(C)C (configuration not stated) | . | 35.6 | .
CCOC(=O)CSc1nc2c(c(=O)[nH]c(=O)n2C)n1CCc1ccccc1 | -2.2 | 10.2 | .
CN(C(=O)c1coc(=O)c2ccccc12)c1ccc(F)cc1 | 72.5* | . | 32.9
COc1ccc2nc3oc(C(=O)Nc4ccc(OC)c(OC)c4)cc3cc2c1 | . | 23.9 | .
SMILES | HIV RNase H inh-1 | RmlC RmlD mix | HIV RNase H inh-2
CC(=O)C1=C(C)NC(SCC(N)=O)=C(C#N)C1c1cccnc1 (configuration not stated) | 61.5* | 23.1 | 40.5
COC(=O)c1ccc2c(=O)n(Cc3ccco3)c(SCC(=O)Nc3ccc(C)c(Cl)c3)nc2c1 | 85.4* | 15.4 | 75.8*
COC(=O)N1[C@H](C)C=C[C@]1(Cc1ccccc1)C(=O)NCCCNc1ncc(C(F)(F)F)cc1Cl | . | 5.3 | .
COc1ccc2[nH]cc(CCN=C3SCC(=O)N3C)c2c1 | 79.2* | -9.4 | 23.7
Cc1ccccc1OCc1nc(-c2ccc(NC(=O)c3ccc4c(c3)OCO4)cc2)no1 | 74.6* | -7.5 | 86.6*
Nc1nnc(CCC2CCCCC2)s1 | -21.3 | -9.2 | .
Cc1cc(C)c2c(=O)n(CC(=O)NCCCN3CCOCC3)sc2n1 | 89.6* | 16.2 | 76.9*
O=S(=O)(NCc1ccccc1)c1cccs1 | . | -9.7 | .
COc1ccc(N2CSC3=C(C#N)C(c4cc(OC)ccc4OC)CC(=O)N3C2)c(OC)c1 (configuration not stated) | 86.1* | 5.6 | 66.9*
CCOc1ccc(NS(=O)(=O)c2cc(OC)ccc2OC)cc1 | . | -4.3 | .
Oc1ccc(-c2nc(-c3ccc(O)c(O)c3)cs2)cc1 | 100.4* | -0.7 | 82.6*
CCOc1ccc(N2C(=O)CC(Sc3nccc(C)n3)C2=O)cc1 (configuration not stated) | -16.9 | -6.4 | .
COc1ccc(-c2cc(C(=O)Nc3ccccc3SC)no2)cc1OC | 91.2* | 3.4 | 3.6
CC(C)CNC(=O)c1coc(=O)c(Br)c1 | . | 3.8 | .
Cc1noc(C(=O)Nc2sc3c(c2C#N)CCC3)c1Cl | 66.6* | 10.4 | 8.9
Cc1ccc(N2C(N)=C(C#N)C(c3cccnc3)C3=C2CCCC3=O)cc1 (configuration not stated) | 23.6 | . | .

Source: PubChem
